Test results published in paper PMC7862700, “An all-to-all approach to the identification of sequence-specific readers for epigenetic DNA modifications on cytosine”.

Tests used:
Experiment in all cases: DAPPL (digital affinity profiling via proximity ligation, sequencing); 10 mM Tris-HCl pH 7.5, 50 mM NaCl, 1 mM DTT, 4% glycerol, room temperature, 30 min; GST-TFs on glutathione beads, 16-mer random dsDNA library, 0.1% formaldehyde crosslink after washing; high values mean tight binding
Conditions in all cases: protein: recombinant; tags: N-terminal GST; dsDNA, one strand shown
FLI1 = molecular target: T1, FLI1 (Homo sapiens, UniProt Q01543 1-452)
T1 sequence: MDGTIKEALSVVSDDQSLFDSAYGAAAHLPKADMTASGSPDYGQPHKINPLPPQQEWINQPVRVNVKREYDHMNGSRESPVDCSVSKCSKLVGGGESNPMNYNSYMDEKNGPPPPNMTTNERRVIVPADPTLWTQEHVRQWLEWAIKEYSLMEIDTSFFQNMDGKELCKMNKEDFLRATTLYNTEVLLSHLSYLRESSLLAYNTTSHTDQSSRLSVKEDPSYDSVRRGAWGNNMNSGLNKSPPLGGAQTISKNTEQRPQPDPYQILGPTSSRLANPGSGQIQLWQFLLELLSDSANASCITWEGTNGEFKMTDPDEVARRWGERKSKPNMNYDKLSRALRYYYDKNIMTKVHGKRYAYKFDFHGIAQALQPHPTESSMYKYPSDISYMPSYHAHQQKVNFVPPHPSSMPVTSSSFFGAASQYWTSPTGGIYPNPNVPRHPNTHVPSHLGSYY
In short: (§1)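 Binding signal is given per hexamer as its read frequency for a factor divided by its frequency in the tag-only sample. GST-fused human transcription factors were expressed in yeast, captured on glutathione beads, barcoded with DNA and pooled with that sample, then incubated with 200 nmole of a 16-mer random double-stranded DNA library in Tris/NaCl/DTT/glycerol buffer for 30 min at room temperature. The pools were then washed, crosslinked, proximity-ligated, amplified by PCR and sequenced on an Illumina NextSeq500.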

GABPA = molecular target: T2, GABPA (Homo sapiens, UniProt Q06546 1-454)
T2 sequence: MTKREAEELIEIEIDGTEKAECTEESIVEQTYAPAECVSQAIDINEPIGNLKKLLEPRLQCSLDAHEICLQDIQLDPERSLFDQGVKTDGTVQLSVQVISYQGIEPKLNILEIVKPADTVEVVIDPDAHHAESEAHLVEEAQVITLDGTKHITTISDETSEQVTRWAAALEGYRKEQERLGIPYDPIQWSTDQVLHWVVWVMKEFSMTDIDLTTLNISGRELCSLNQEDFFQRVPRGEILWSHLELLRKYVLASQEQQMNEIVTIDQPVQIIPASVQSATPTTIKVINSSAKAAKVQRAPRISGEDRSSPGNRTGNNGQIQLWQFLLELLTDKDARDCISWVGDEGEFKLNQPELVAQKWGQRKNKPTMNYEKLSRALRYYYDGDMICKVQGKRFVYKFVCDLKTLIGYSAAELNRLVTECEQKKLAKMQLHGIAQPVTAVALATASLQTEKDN
In short: as §1

ERG = molecular target: T3, ERG (Homo sapiens, UniProt P11308 1-479)
T3 sequence: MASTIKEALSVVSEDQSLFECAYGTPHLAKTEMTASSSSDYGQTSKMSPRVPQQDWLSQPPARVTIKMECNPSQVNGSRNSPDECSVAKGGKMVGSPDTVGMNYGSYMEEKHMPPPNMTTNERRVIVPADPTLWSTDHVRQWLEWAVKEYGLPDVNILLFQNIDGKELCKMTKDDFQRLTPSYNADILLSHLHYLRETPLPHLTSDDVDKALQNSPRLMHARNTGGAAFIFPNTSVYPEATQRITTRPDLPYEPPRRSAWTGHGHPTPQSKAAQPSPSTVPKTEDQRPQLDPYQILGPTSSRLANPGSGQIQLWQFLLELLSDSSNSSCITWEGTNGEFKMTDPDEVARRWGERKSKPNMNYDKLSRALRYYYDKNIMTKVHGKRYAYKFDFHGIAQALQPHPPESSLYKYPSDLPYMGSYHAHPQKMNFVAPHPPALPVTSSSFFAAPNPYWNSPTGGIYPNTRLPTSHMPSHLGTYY
In short: as §1

ELF1 = ELF1 (Homo sapiens, UniProt P32519 1-619)
Sequence of ELF1 (P32519 whole entry): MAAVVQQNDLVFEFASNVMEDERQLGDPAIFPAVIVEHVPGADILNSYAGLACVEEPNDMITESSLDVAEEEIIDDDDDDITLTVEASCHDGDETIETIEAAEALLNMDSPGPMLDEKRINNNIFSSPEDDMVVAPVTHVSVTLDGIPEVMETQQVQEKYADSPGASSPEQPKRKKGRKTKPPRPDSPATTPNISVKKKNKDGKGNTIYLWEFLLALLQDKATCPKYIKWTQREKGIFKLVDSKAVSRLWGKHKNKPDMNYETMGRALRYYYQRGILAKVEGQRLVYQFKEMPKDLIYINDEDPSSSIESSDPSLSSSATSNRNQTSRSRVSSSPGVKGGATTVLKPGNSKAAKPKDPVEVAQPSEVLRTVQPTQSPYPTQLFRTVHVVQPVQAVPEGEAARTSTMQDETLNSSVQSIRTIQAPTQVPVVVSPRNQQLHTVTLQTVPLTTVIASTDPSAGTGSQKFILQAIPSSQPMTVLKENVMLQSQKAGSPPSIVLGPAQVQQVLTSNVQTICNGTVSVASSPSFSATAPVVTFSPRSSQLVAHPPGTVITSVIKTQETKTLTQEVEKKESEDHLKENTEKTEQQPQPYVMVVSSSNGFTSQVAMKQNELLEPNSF
In short: as §1

EHF = molecular target: T4, EHF (Homo sapiens, UniProt Q9NZC4 1-300)
T4 sequence: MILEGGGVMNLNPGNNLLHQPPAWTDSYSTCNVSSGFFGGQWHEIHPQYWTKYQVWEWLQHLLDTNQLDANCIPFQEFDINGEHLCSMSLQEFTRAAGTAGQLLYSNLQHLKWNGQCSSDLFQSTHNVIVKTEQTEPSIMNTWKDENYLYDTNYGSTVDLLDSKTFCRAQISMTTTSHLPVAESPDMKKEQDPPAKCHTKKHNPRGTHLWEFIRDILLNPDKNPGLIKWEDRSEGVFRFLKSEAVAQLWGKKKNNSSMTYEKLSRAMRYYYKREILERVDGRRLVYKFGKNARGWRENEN
In short: as §1

SPI1 = SPI1 (Homo sapiens, UniProt P17947 1-270)
In short: as §1

SPIB = SPIB (Homo sapiens, UniProt Q01892 1-262)
Sequence of SPIB (Q01892 whole entry): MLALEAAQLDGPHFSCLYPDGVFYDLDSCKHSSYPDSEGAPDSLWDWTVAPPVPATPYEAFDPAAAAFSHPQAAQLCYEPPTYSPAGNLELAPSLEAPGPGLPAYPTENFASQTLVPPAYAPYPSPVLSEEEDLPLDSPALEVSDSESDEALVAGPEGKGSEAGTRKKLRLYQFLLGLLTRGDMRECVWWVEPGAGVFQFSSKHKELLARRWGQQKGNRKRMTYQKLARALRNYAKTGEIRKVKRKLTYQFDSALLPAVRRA
In short: as §1

ELK3 = molecular target: T5, ELK3 (Homo sapiens, UniProt P41970 1-407)
T5 sequence: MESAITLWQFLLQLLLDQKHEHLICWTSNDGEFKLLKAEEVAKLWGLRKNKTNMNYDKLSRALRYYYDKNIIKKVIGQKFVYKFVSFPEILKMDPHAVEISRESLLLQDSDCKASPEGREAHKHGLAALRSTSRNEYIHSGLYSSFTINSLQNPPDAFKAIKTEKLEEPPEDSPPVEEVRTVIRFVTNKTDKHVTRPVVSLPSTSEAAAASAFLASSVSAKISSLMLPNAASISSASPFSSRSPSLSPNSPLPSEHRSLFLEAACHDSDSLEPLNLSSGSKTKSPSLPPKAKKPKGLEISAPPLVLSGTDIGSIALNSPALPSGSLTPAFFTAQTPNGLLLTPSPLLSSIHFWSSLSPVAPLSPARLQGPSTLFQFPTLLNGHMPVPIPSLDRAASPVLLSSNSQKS
In short: as §1

FEV = molecular target: T6, FEV (Homo sapiens, UniProt Q99581 1-238)
T6 sequence: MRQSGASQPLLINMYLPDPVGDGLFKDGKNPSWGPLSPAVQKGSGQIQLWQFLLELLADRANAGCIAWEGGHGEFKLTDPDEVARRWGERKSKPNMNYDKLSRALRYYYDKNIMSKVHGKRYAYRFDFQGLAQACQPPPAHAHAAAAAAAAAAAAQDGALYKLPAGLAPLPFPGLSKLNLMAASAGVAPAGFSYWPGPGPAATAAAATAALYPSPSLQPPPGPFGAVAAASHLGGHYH
In short: as §1

ETV5 = ETV5 (Homo sapiens, UniProt P41161 1-510)
Sequence of ETV5 (P41161 whole entry): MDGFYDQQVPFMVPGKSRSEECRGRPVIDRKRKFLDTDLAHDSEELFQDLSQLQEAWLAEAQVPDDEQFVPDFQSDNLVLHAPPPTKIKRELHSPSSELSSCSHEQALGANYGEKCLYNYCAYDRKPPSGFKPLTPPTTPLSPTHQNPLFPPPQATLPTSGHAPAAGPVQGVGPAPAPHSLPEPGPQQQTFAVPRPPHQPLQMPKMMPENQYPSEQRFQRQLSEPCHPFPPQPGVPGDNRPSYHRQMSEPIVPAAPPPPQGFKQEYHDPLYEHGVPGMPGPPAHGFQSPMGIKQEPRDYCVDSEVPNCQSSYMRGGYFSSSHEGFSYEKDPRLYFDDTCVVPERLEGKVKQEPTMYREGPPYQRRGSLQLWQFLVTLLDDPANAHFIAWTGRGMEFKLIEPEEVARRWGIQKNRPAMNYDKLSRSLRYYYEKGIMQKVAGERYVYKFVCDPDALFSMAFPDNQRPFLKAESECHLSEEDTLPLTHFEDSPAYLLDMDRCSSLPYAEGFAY
In short: as §1

SPIC = molecular target: T7, SPIC (Homo sapiens, UniProt Q8N5J4 1-248)
T7 sequence: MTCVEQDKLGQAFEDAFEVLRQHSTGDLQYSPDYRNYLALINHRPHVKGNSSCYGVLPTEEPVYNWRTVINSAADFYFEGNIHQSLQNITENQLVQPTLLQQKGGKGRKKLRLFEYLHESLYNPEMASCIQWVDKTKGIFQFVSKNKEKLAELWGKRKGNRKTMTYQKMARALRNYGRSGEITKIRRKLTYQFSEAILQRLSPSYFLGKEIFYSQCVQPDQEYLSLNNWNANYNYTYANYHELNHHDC
In short: as §1

ELF4 = ELF4 (Homo sapiens, UniProt Q99607 1-663)
Sequence of ELF4 (Q99607 whole entry): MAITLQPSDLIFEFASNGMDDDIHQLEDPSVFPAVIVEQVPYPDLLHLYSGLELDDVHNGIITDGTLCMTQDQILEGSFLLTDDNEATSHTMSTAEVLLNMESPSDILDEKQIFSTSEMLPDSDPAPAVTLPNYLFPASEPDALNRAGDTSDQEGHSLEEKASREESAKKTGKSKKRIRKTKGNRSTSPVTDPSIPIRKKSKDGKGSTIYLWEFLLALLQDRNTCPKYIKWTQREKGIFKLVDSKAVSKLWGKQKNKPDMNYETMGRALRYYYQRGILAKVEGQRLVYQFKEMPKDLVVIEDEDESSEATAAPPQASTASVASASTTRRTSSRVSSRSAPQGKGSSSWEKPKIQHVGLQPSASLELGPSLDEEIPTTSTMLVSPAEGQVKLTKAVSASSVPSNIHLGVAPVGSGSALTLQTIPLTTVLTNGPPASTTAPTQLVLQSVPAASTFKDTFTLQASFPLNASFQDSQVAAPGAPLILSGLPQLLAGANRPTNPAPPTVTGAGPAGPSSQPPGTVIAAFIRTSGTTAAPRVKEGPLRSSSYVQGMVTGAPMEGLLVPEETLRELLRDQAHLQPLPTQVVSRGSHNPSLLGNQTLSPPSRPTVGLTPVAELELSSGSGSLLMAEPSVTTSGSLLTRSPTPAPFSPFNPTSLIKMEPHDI
In short: as §1

ETV1 = ETV1 (Homo sapiens, UniProt P50549 1-477)
Sequence of ETV1 (P50549 whole entry): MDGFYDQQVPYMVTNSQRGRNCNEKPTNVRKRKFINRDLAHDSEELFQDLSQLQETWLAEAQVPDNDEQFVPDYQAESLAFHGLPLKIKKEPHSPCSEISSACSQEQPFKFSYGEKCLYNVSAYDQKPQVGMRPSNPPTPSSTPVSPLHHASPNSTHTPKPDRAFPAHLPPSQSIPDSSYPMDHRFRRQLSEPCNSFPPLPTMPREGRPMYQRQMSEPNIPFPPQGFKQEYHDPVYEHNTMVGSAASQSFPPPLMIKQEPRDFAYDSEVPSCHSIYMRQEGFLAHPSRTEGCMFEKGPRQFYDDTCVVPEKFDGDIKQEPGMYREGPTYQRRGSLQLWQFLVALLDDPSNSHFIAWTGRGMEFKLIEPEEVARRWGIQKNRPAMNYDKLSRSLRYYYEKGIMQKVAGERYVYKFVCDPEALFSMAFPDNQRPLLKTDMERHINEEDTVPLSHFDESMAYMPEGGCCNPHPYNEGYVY
In short: as §1

ERF = molecular target: T8, ERF (Homo sapiens, UniProt P50548 1-548)
T8 sequence: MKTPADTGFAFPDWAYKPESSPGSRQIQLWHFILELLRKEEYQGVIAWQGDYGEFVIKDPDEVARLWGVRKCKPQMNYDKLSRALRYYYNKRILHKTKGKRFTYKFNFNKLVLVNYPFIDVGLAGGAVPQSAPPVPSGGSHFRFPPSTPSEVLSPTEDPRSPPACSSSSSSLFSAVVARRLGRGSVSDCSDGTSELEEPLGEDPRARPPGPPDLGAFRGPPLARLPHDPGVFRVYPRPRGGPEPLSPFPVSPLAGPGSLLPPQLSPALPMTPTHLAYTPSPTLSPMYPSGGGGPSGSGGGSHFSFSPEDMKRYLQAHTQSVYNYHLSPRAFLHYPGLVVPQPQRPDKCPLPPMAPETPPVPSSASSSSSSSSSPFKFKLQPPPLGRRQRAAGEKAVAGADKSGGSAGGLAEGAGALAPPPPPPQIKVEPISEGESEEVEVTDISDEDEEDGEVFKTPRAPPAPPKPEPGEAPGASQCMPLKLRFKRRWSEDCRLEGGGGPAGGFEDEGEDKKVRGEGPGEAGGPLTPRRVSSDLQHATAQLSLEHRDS
In short: as §1

ETV3L = molecular target: T9, ETV3L (Homo sapiens, UniProt Q6ZN32 1-361)
T9 sequence: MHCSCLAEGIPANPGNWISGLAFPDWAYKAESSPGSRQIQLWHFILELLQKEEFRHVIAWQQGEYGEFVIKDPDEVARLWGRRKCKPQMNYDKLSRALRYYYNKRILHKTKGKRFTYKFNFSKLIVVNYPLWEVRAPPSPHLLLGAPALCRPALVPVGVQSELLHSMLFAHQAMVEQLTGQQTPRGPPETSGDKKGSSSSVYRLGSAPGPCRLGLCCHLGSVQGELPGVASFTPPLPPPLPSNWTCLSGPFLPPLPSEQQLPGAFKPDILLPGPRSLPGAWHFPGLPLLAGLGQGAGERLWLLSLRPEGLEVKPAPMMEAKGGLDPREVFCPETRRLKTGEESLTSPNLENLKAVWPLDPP
In short: as §1

ETS2 = molecular target: T10, ETS2 (Homo sapiens, UniProt P15036 1-469)
T10 sequence: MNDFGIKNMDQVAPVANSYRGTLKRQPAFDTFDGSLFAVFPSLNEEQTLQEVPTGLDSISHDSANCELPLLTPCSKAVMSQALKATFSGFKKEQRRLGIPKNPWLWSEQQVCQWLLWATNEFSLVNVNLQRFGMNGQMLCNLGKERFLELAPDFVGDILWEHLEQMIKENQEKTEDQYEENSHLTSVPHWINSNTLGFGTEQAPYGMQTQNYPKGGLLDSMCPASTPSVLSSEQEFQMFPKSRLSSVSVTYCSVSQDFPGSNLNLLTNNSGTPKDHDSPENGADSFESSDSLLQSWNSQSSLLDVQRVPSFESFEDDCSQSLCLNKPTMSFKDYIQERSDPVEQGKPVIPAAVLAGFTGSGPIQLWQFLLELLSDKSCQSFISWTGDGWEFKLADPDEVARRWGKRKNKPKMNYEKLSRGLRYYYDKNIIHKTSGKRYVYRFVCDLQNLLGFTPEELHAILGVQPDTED
In short: as §1

ELF5 = molecular target: T11, ELF5 (Homo sapiens, UniProt Q9UKW6-2 1-255)
T11 sequence: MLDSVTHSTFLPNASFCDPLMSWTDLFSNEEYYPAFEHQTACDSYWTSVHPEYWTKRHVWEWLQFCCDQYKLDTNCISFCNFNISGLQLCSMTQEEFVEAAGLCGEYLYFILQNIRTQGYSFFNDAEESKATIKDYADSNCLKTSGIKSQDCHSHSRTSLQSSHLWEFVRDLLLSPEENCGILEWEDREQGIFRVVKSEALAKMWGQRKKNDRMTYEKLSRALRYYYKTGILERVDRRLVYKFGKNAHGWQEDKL
In short: as §1

ETV3 = molecular target: T12, ETV3 (Homo sapiens, UniProt P41162-2 1-143)
T12 sequence: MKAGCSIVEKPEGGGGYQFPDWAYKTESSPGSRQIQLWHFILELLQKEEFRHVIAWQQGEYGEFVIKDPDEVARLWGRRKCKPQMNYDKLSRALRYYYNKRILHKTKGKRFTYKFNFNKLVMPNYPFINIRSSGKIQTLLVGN
In short: as §1

ETV6 = ETV6 (Homo sapiens, UniProt P41212 1-452)
Sequence of ETV6 (P41212 whole entry): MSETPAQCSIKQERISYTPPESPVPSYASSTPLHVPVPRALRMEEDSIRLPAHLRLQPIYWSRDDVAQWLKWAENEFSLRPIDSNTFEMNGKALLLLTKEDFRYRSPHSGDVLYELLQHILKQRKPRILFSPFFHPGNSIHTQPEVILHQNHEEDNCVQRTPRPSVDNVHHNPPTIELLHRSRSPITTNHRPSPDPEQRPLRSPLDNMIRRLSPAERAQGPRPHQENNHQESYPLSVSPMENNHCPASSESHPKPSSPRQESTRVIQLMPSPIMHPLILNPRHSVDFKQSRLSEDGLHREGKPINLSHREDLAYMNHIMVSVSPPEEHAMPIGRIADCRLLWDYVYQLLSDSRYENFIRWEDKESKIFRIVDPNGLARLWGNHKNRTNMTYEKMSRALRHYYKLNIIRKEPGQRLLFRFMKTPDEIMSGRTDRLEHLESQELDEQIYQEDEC
In short: as §1

Sequence	binding signal (FLI1)	binding signal (GABPA)	binding signal (ERG)	binding signal (ELF1)	binding signal (EHF)	binding signal (SPI1)	binding signal (SPIB)	binding signal (ELK3)	binding signal (FEV)	binding signal (ETV5)	binding signal (SPIC)	binding signal (ELF4)	binding signal (ETV1)	binding signal (ERF)	binding signal (ETV3L)	binding signal (ETS2)	binding signal (ELF5)	binding signal (ETV3)	binding signal (ETV6)
GGTTTT	1.22 fold enrichment (6-mer frequency, TF over GST control)	1.2 fold enrichment (6-mer frequency, TF over GST control)	1.1 fold enrichment (6-mer frequency, TF over GST control)	1.11 fold enrichment (6-mer frequency, TF over GST control)	1.08 fold enrichment (6-mer frequency, TF over GST control)	1.24 fold enrichment (6-mer frequency, TF over GST control)	1.05 fold enrichment (6-mer frequency, TF over GST control)	1.04 fold enrichment (6-mer frequency, TF over GST control)	1.13 fold enrichment (6-mer frequency, TF over GST control)	1.11 fold enrichment (6-mer frequency, TF over GST control)	1.04 fold enrichment (6-mer frequency, TF over GST control)	1.15 fold enrichment (6-mer frequency, TF over GST control)	1.15 fold enrichment (6-mer frequency, TF over GST control)	1.24 fold enrichment (6-mer frequency, TF over GST control)	1.08 fold enrichment (6-mer frequency, TF over GST control)	1.1 fold enrichment (6-mer frequency, TF over GST control)	1.12 fold enrichment (6-mer frequency, TF over GST control)	1.14 fold enrichment (6-mer frequency, TF over GST control)	1.05 fold enrichment (6-mer frequency, TF over GST control)
AAAGCG	1.01 fold enrichment (6-mer frequency, TF over GST control)	1.03 fold enrichment (6-mer frequency, TF over GST control)	1.09 fold enrichment (6-mer frequency, TF over GST control)	1.06 fold enrichment (6-mer frequency, TF over GST control)	1.1 fold enrichment (6-mer frequency, TF over GST control)	1.53 fold enrichment (6-mer frequency, TF over GST control)	1.1 fold enrichment (6-mer frequency, TF over GST control)	1.08 fold enrichment (6-mer frequency, TF over GST control)	1.06 fold enrichment (6-mer frequency, TF over GST control)	1.18 fold enrichment (6-mer frequency, TF over GST control)	1.08 fold enrichment (6-mer frequency, TF over GST control)	1.11 fold enrichment (6-mer frequency, TF over GST control)	1.05 fold enrichment (6-mer frequency, TF over GST control)	1.13 fold enrichment (6-mer frequency, TF over GST control)	1.04 fold enrichment (6-mer frequency, TF over GST control)	1.04 fold enrichment (6-mer frequency, TF over GST control)	1.07 fold enrichment (6-mer frequency, TF over GST control)	1.14 fold enrichment (6-mer frequency, TF over GST control)	1.1 fold enrichment (6-mer frequency, TF over GST control)
